Active and inactive are the calls of the source. Rule for the calls: active = hit-call score of the fitted dose curve at least 0.9, where 1 is the maximum; inactive = score below 0.9.

Our source for the outcome and AC50 values is PubChem BioAssay (EPA / NIEHS).

Holding throughout (settings): mRNA level, 48 h; actives raise or lower the signal
Read-out in assay [1]: Interleukin 6 Receptor (IL6R), IL6R (gene 3570)
In words: LTEA_HepaRG_IL6R: Life Technologies and Expression Analysis (LTEA) Assay for Interleukin 6 Receptor (IL6R) using HepaRG (AID 2283510). The method in brief: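 Differentiated human HepaRG cells, plated 48 h then switched to serum-free induction medium, were dosed in duplicate for 48 h at eight half-log concentrations up to 100 uM in 0.5% DMSO. IL6R mRNA quantified by qRT-PCR, normalized to ACTB/GAPDH/POLR2A; bidirectional fit versus DMSO.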

Read-out in assay [2]: Potassium channel subfamily K member 1 (KCNK1), KCNK1 (gene 3775)
In words: LTEA_HepaRG_KCNK1: Life Technologies and Expression Analysis (LTEA) Assay for Potassium channel subfamily K member 1 (KCNK1) using HepaRG (AID 2283511). The procedure, abridged: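 Differentiated human HepaRG cells in serum-free induction medium were exposed in duplicate for 48 h to 8 half-log concentrations up to 100 uM in 0.5% DMSO. KCNK1 mRNA was measured by TaqMan qRT-PCR, normalized to ACTB, GAPDH and POLR2A, and fitted bidirectionally versus DMSO.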

Read-out in assay [3]: Keratin 19 (KRT19), KRT19 (gene 3880)
As to the kind of experiment: LTEA_HepaRG_KRT19: Life Technologies and Expression Analysis (LTEA) Assay for Keratin 19 (KRT19) using HepaRG (AID 2283512). The method in brief:
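HepaRG, 48 h chemical exposure, 8-pt half-log CRC from 100 uM, 0.5% DMSO vehicle, duplicates. Readout: TaqMan qRT-PCR of KRT19 mRNA, housekeeping-normalized (ACTB/GAPDH/POLR2A). Bidirectional fit vs DMSO baseline.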

Read-out in assay [4]: JUN Transcription Factor, JUN (gene 3725)
As to the kind of experiment: LTEA_HepaRG_JUN: Life Technologies and Expression Analysis (LTEA) Assay for JUN Transcription Factor using HepaRG (AID 2283513). The procedure, abridged: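 Differentiated HepaRG cells were exposed to chemicals for 48 h in serum-free induction medium, 8 concentrations from 100 uM in half-log steps, 0.5% DMSO vehicle, in duplicate. JUN mRNA was quantified by TaqMan qRT-PCR, normalized to ACTB, GAPDH, POLR2A.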

Read-out in assay [5]: Lipase C (LIPC), LIPC (gene 3990)
As to the kind of experiment: LTEA_HepaRG_LIPC: Life Technologies and Expression Analysis (LTEA) Assay for Lipase C (LIPC) using HepaRG (AID 2283514). The method in brief: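 Differentiated human HepaRG cells in serum-free induction medium were exposed in duplicate for 48 h to eight concentrations (top 100 uM, half-log steps, 0.5% DMSO). LIPC mRNA was quantified by TaqMan qRT-PCR, normalized to ACTB, GAPDH and POLR2A, with bidirectional fitting versus DMSO.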

Read-out in assay [6]: Lipoprotein lipase (LPL), LPL (gene 4023)
As to the kind of experiment: LTEA_HepaRG_LPL: Life Technologies and Expression Analysis (LTEA) Assay for Lipoprotein lipase (LPL) using HepaRG (AID 2283515). The procedure, abridged: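 Differentiated human HepaRG cells in serum-free induction medium were exposed in duplicate for 48 h to eight half-log concentrations (top 100 uM) in 0.5% DMSO. LPL mRNA was quantified by TaqMan qRT-PCR, normalized to ACTB, GAPDH and POLR2A.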

Read-out in assay [7]: MicroRNA 122 (MIR122), gene 406906
As to the kind of experiment: LTEA_HepaRG_MIR122: Life Technologies and Expression Analysis (LTEA) Assay for MicroRNA 122 (MIR122) using HepaRG (AID 2283516). Note: the transcript read is the microRNA miR-122. The procedure, abridged: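 Differentiated human HepaRG cells were exposed 48 h in serum-free induction medium to eight half-log concentrations (top 100 uM, 0.5% DMSO). Transcript level was measured by TaqMan qRT-PCR, normalized to ACTB, GAPDH and POLR2A, and fitted bidirectionally versus DMSO.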

Read-out in assay [8]: matrix metalloproteinase-10 (MMP10), MMP10 (gene 4319)
As to the kind of experiment: LTEA_HepaRG_MMP10: Life Technologies and Expression Analysis (LTEA) Assay for matrix metalloproteinase-10 (MMP10) using HepaRG (AID 2283517). The method in brief:
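HepaRG, collagen I, ~100,000 cells/well; serum-free induction medium; 48 h exposure, duplicate, 8-pt half-log to 100 uM, 0.5% DMSO. Readout: TaqMan qRT-PCR, normalized to ACTB/GAPDH/POLR2A; bidirectional fit vs DMSO.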

Read-out in another assay: MYC, MYC (gene 4609)
As to the kind of experiment: LTEA_HepaRG_MYC: Life Technologies and Expression Analysis (LTEA) Assay for MYC using HepaRG (AID 2283518). The procedure, abridged:
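qRT-PCR read-out of MYC transcript (Fluidigm TaqMan, housekeeping-normalized) after 48 h chemical exposure of HepaRG cells; eight concentrations, top 100 uM, half-log steps. Bidirectional curve fitting against 0.5% DMSO vehicle baseline.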

Read-out in assay [9]: matrix metalloproteinase-3 (MMP3), MMP3 (gene 4314)
In words: LTEA_HepaRG_MMP3: Life Technologies and Expression Analysis (LTEA) Assay for matrix metalloproteinase-3 (MMP3) using HepaRG (AID 2283519). The procedure, abridged:
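Differentiated human HepaRG cells, plated 48 h on collagen I, were exposed in duplicate for 48 h in serum-free induction medium to eight half-log concentrations up to 100 uM in 0.5% DMSO. MMP3 mRNA was quantified by TaqMan qRT-PCR, normalised to ACTB, GAPDH and POLR2A.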

Read-out in assay [10]: Paternally Expressed 10 (PEG10), PEG10 (gene 23089)
In words: LTEA_HepaRG_PEG10: Life Technologies and Expression Analysis (LTEA) Assay for Paternally Expressed 10 (PEG10) using HepaRG (AID 2283520). The procedure, abridged: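 Differentiated HepaRG cells, plated 48 h then switched to serum-free induction medium, were exposed in duplicate for 48 h to eight half-log concentrations topping at 100 uM in 0.5% DMSO. PEG10 mRNA was quantified by TaqMan qRT-PCR, normalised to ACTB, GAPDH and POLR2A.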

Read-out in assay [11]: Nuclear factor NF-kappa-B p105 subunit (Homo sapiens) (UniProt P19838)
As to the kind of experiment: LTEA_HepaRG_NFKB1: Life Technologies and Expression Analysis (LTEA) Assay for Nuclear Factor Kappa B Subunit 1 (NFKB1) using HepaRG (AID 2283521). The procedure, abridged:
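NFKB1 transcript was measured by TaqMan qRT-PCR on Fluidigm arrays, normalised to three housekeeping genes and fitted in both directions against 0.5% DMSO. HepaRG cells were dosed in duplicate for 48 h in serum-free induction medium, eight half-log steps from 100 uM.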

Read-out in assay [12]: Protein phosphatase 2A (PPP2R4), PTPA (gene 5524)
In words: LTEA_HepaRG_PPP2R4: Life Technologies and Expression Analysis (LTEA) Assay for Protein phosphatase 2A (PPP2R4) using HepaRG (AID 2283522). The procedure, abridged:
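Differentiated HepaRG cells in serum-free induction medium were exposed in duplicate for 48 h to eight concentrations, top 100 uM with half-log dilutions, in 0.5% DMSO. PPP2R4 mRNA was quantified by TaqMan qRT-PCR, normalized to ACTB, GAPDH and POLR2A.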

Read-out in assay [13]: Phosphatase and tensin (PTEN), PTEN (gene 5728)
As to the kind of experiment: LTEA_HepaRG_PTEN: Life Technologies and Expression Analysis (LTEA) Assay for Phosphatase and tensin (PTEN) using HepaRG (AID 2283523). The procedure, abridged:
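Differentiated human HepaRG cells, plated 48 h then switched to serum-free induction medium, were exposed in duplicate for 48 h to eight half-log concentrations up to 100 uM in 0.5% DMSO. PTEN mRNA measured by TaqMan qRT-PCR, normalized to ACTB/GAPDH/POLR2A, bidirectional fit versus DMSO.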

Read-out in assay [14]: solute carrier (SLC22A1), SLC22A1 (gene 6580)
In words: LTEA_HepaRG_SLC22A1: Life Technologies and Expression Analysis (LTEA) Assay for solute carrier (SLC22A1) using HepaRG (AID 2283524). The procedure, abridged:
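Human HepaRG cells were plated 48 h, switched to serum-free induction medium, then exposed in duplicate for 48 h to 8-point half-log series from 100 uM in 0.5% DMSO. SLC22A1 mRNA measured by qRT-PCR, normalized to ACTB/GAPDH/POLR2A, fitted bidirectionally versus DMSO.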

Read-out in assay [15]: Pyruvate Dehydrogenase Kinase 4 (PDK4), PDK4 (gene 5166)
As to the kind of experiment: LTEA_HepaRG_PDK4: Life Technologies and Expression Analysis (LTEA) Assay for Pyruvate Dehydrogenase Kinase 4 (PDK4) using HepaRG (AID 2283525). The procedure, abridged:
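Differentiated human HepaRG cells, pre-cultured 48 h, were exposed in duplicate for 48 h in serum-free induction medium to eight half-log concentrations up to 100 uM in 0.5% DMSO. PDK4 mRNA was quantified by qRT-PCR, normalized to ACTB, GAPDH and POLR2A, bidirectional fitting versus DMSO.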

Read-out in assay [16]: NAD(P)H dehydrogenase [quinone] 1 (NQO1), NQO1 (gene 1728)
As to the kind of experiment: LTEA_HepaRG_NQO1: Life Technologies and Expression Analysis (LTEA) Assay for NAD(P)H dehydrogenase [quinone] 1 (NQO1) using HepaRG (AID 2283526). The method in brief: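 Differentiated HepaRG cells, plated 48 h and then switched to serum-free induction medium, were exposed in duplicate for 48 h to 8-point half-log concentrations up to 100 uM in 0.5% DMSO. mRNA measured by qRT-PCR, normalized to ACTB, GAPDH, POLR2A; bidirectional fit versus DMSO.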

Read-out in assay [17]: Nuclear factor erythroid 2-related factor 2 (Homo sapiens) (UniProt Q16236)
In words: LTEA_HepaRG_NFE2L2: Life Technologies and Expression Analysis (LTEA) Assay for Nuclear factor erythroid 2-related factor 2 (NFE2L2) Transcription Factor using HepaRG (AID 2283527). The procedure, abridged:
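Differentiated human HepaRG cells in serum-free induction medium were exposed for 48 h to eight concentrations (top 100 uM, half-log dilutions, 0.5% DMSO), in duplicate. NFE2L2 mRNA was quantified by TaqMan qRT-PCR, normalized to ACTB, GAPDH and POLR2A, with bidirectional fitting versus DMSO.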

Read-out in assay [18]: succinate dehydrogenase complex iron sulfur subunit B (SDHB), SDHB (gene 6390)
In words: LTEA_HepaRG_SDHB: Life Technologies and Expression Analysis (LTEA) Assay for succinate dehydrogenase complex iron sulfur subunit B (SDHB) using HepaRG (AID 2283528). The method in brief: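 SDHB transcript level read by TaqMan qRT-PCR, housekeeping-normalised (ACTB, GAPDH, POLR2A), after 48 h chemical treatment of plated HepaRG cells; eight concentrations top 100 uM, half-log steps, 0.5% DMSO, duplicates; fitted both directions against DMSO.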

Read-out in assay [19]: Signal transducer and activator of transcription 3 (Homo sapiens) (UniProt P40763)
In words: LTEA_HepaRG_STAT3: Life Technologies and Expression Analysis (LTEA) Assay for Signal transducer and activator of transcription (STAT3) using HepaRG (AID 2283529). The procedure, abridged: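 Differentiated human HepaRG cells in serum-free induction medium were exposed in duplicate for 48 h to eight half-log concentrations up to 100 uM in 0.5% DMSO. STAT3 mRNA was quantified by TaqMan qRT-PCR, normalized to ACTB, GAPDH and POLR2A, and fitted bidirectionally against DMSO.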

Signal transducer and activator of transcription 3 (Homo sapiens), sequence (P40763 whole entry, looked up): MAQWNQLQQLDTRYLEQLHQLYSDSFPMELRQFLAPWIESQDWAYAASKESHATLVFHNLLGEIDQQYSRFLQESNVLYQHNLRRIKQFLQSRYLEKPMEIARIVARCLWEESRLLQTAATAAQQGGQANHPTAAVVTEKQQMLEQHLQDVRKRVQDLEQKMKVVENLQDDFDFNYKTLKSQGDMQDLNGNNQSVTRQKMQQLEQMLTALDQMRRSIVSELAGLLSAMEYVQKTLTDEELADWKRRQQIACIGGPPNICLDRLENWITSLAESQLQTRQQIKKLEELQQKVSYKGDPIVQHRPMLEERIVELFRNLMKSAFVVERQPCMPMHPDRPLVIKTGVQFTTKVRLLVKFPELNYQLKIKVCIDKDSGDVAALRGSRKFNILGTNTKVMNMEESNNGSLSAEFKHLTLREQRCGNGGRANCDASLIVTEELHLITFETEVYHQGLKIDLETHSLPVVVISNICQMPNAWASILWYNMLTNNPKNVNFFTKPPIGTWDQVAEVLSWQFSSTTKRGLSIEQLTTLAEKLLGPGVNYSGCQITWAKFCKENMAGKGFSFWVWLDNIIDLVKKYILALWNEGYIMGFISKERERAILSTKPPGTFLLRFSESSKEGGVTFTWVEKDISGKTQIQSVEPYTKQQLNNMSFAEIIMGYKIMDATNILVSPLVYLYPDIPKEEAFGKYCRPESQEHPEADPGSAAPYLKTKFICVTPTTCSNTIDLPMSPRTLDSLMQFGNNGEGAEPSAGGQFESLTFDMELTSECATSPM
Nuclear factor erythroid 2-related factor 2 (Homo sapiens), sequence (Q16236 whole entry, looked up): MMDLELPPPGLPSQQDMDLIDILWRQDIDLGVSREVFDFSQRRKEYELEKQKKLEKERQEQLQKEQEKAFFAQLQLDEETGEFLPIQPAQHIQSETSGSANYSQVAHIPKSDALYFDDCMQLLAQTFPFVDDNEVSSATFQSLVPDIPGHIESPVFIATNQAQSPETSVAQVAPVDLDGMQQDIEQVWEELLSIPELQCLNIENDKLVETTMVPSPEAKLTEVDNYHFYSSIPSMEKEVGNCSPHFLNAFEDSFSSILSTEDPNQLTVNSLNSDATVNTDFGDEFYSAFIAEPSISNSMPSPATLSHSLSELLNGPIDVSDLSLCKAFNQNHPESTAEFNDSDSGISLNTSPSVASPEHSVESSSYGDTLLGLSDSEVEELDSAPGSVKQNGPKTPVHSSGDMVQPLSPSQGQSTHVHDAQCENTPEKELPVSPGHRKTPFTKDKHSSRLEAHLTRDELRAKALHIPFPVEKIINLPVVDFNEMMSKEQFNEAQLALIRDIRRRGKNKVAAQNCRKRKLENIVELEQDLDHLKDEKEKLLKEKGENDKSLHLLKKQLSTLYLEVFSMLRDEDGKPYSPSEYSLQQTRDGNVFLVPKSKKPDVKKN
Nuclear factor NF-kappa-B p105 subunit (Homo sapiens), sequence (P19838 whole entry, looked up): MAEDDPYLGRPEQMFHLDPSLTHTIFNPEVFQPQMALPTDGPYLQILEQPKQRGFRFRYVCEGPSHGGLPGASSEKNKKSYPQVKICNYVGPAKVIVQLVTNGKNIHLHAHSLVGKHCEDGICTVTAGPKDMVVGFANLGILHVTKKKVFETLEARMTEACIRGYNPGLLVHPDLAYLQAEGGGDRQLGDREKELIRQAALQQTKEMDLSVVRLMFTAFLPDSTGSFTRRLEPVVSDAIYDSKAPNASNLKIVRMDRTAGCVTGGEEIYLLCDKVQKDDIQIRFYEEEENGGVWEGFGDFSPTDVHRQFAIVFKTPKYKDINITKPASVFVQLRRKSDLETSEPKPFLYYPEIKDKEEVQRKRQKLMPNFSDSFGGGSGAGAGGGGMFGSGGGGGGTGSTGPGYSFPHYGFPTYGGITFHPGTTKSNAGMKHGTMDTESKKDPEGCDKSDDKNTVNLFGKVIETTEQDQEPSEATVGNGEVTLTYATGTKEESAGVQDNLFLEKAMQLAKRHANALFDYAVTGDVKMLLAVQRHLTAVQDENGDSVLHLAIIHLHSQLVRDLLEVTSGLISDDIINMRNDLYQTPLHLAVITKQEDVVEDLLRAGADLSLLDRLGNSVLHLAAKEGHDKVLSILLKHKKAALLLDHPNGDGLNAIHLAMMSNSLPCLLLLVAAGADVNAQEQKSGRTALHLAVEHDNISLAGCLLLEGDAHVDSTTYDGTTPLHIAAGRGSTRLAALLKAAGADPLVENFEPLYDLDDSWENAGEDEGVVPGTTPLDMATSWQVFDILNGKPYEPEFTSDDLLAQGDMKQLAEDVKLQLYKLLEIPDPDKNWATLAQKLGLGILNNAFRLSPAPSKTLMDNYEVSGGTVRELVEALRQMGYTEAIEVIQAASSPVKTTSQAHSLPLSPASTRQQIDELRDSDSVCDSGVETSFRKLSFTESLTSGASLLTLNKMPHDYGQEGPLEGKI

For the compound `CCCCC=O`, the result in assay [1], in assay [2], in assay [3], in assay [4], in assay [5] and in assay [6] was inactive. For the same compound, the outcome is “inactive” in [7]; “inactive” in assay [8]; “inactive” with MYC, MYC (gene 4609); “inactive” in assay [9]; “inactive” in [10]; “inactive” in assay [11]. In addition, the compound was classed as inactive in assay [12], in assay [13], in assay [14], in assay [15], in assay [16] and in assay [17]. The outcome in assay [18] and in [19] was inactive.

`CCCCC(CC)C(=O)O` (configuration not stated): the result in assay [1], in assay [2], in assay [3], in [4], in assay [5] and in [6] was inactive. Moreover, the outcome in assay [7] was “inactive”; in assay [8], “inactive”; with MYC, MYC (gene 4609), “inactive”; in [9] it was “inactive”; in assay [10], “inactive”; in assay [12], “inactive”. The compound was called inactive in [13], in [14], in [15], in [16], in [17] and in assay [18]. Also, the outcome in assay [19] was inactive.

Take `CCC(C)c1ccccc1O` (configuration not stated): the outcome in assay [1], in assay [2], in assay [3], in [4], in [5] and in [6] was inactive. Also, the outcome in assay [7] was “inactive”; in [8], “inactive”; in the assay with MYC, MYC (gene 4609), “inactive”; in [9] it was “inactive”; in assay [10], “inactive”; in assay [11] it was “inactive”. Further, the outcome in assay [12], in [13], in [14], in assay [15], in assay [16] and in [17] was inactive. For the same compound, the call in assay [18] and in assay [19] was inactive.

A word on the AC50: it is the concentration at which the activity in the assay is half-maximal. As for `O=C(CCCN1CCC(O)(c2ccc(Cl)cc2)CC1)c1ccc(F)cc1`, the AC50 is 50 µM (active) in assay [1]; 84.4 µM (active) in assay [2]; 36.7 µM (active) in assay [3]; 82.7 µM (active) in assay [4]; 84.9 µM (active) in assay [5]; 34.4 µM (active) in assay [6]. Besides, the AC50 in [8] is 82.4 µM (active); with MYC, MYC (gene 4609), 73.6 µM (active); in assay [9], 12.5 µM (active); in assay [14], 85.5 µM (active); in [15] it was 69.4 µM (active). Moreover, the outcome in assay [7], in [10], in assay [12], in assay [13], in assay [16] and in [18] was inactive. The result in assay [19] was inactive.
